Here are results for 40 compounds from PubChem BioAssay (NCATS).

The source made the active and inactive calls. Entries that show only a call come without a potency. The call rests on the fitted dose curve; in most records, active means well fitted inhibition curve with a large enough effect; inconclusive means small, poorly fitted or top-dose-only effect; inactive means flat fitted curve, though single readings scatter.
Potency means the concentration at half of the fitted maximal effect.

Phosphoglycerate kinase, glycosomal (Trypanosoma brucei brucei), sequence (P07378 whole entry, looked up): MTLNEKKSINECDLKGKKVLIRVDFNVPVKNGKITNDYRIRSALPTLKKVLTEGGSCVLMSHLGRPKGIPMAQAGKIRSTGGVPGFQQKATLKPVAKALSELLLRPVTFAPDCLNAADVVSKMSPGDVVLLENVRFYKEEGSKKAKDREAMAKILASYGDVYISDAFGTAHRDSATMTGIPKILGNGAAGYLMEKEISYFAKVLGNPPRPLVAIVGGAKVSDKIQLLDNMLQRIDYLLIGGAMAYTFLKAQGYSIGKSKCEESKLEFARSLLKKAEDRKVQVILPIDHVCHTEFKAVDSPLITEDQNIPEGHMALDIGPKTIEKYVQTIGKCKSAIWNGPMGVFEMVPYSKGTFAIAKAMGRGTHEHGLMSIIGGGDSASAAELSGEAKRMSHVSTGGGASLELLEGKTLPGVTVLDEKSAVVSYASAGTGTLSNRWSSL

The target in the assay is Phosphoglycerate kinase, glycosomal (Trypanosoma brucei brucei) (UniProt P07378). The experiment in a line: qHTS Validation Assay to Find Inhibitors of Phosphoglycerate Kinase (AID 504547). The settings on record: enzymatic PGK inhibition, coupled luminescence read-out; series mostly up to 57.5 µM. An excerpt:
NIH Molecular Libraries Probe Production Network [MLPCN]
NIH Chemical Genomics Center [NCGC]
PI Name: Malcolm Walkinshaw, University of Edinburgh
Several species of the Trypanosomatidae family of parasitic protozoans cause a spectrum of diseases
throughout the tropical and subtropical world. Sleeping sickness, caused by two subspecies of Trypanosoma brucei, is endemic to areas of sub-Saharan Africa, while Chagas disease, a manifestation of Trypanosoma cruzi infection, is prevalent throughout Central and South America. In addition, many species of Leishmania are responsible for a range of cutaneous and visceral diseases, causing ulcers, destructive lesions and kalaazar, a lethal infection of the viscera. Collectively, these organisms infect 30 million people worldwide (~500 million live in endemic areas), and account for ~130,000 deaths annually. Given their debilitating and prevalent nature, trypanosomatid parasites impose a heavy medical, economic and social burden on entire populations, primarily in the developing world. The problem is further exacerbated by the fact that existing treatments have progressed little in the past 50 years, and current drugs show high toxicity and poor efficacy.
Blood-stream stages of T. brucei are entirely dependent on glycolysis as a source of ATP, and the tricarboxylic acid cycle and oxidative phosphorylation are both repressed. Glycolysis in axenically cultured T. cruzi, representing the intracellular pathogenic stage, is also essential for these parasites. […] Previous studies have shown that the glycolytic enzyme, phosphoglycerate kinase (PGK), is a viable target for drugs to kill these parasites.
NCGC Assay Protocol Summary:
Briefly, 3ul of substrate/PGK buffer (columns 1,2,5-48) are dispensed into Greiner white solid bottom 1536-well assay plates; columns 3-4 receive only TEA buffer as 0x PGK controls. Compounds are then transferred via Kalypsys pin tool equipped with 1536-pin array (10nl slotted pins, V&P Scientific, San Diego, CA). Following addition of compound, 1ul of GAPDH (100nM final concentration, all columns) is added to initiate the reaction (this upstream coupling enzyme is necessary for in-well production of PGK substrate, 1,3-bisphosphoglycerate (1,3-BPG), which is unstable and not commercially available). The plates are then incubated at room temperature for 60 minutes. Kinase-Glo Plus reagent is added (2ul) and plates incubated for 10 minutes, before being transferred to a ViewLux high-throughput CCD imager (PerkinElmer) wherein single end-point measurements of luminescence are acquired using a clear filter. All reagents are diluted in an assay buffer consisting of 100mM TEA (pH 7.6), 5mM MgCl2 and 0.01% Tween-20.
As to `N[C@@H](CCC(=O)N[C@H](CSN=O)C(=O)NCC(=O)O)C(=O)O`, the Potency result was “inactive”.
Next, `COc1cc(CC(=O)O)ccc1O`: “inactive”; `COc1cc([C@@H]2c3cc4c(cc3[C@H](O)C3COC(=O)[C@@H]32)OCO4)cc(OC)c1OC` (stereo not given in full): “inactive”; `CC(C)(CO)Cc1cc(C(C)(C)C)c(O)c(C(C)(C)C)c1`: “inactive”.
Next, `CCCCC[C@H](CC(=O)NO)C(=O)N[C@H](C(=O)N1CCC[C@H]1CO)C(C)C`: “inactive”; `COC1(C2=NCCN2)COc2ccccc2O1` (stereo not given): “inactive”; `O=c1ccc2c(OCCCCc3ccccc3)c3ccoc3cc2o1`: “inactive”.
Next, `CN1CC(O)C(O)C(O)C1CO` (stereo not given): “inactive”; `O=c1cc(-c2ccccc2F)[nH]c2cc3c(cc12)OCO3`: “inactive”.
For `CSC(N)=NCCC[C@H](N)C(=O)O`, the Potency entry was “inactive”.
For `C[C@](Cc1ccc(O)c(O)c1)(NN)C(=O)O`, the Potency result was “inactive”.
Next, `N=C(N)SCCc1cnc[nH]1`: “inactive”.
`Cn1cc(C(F)(F)F)nc1-c1ccc(OCC(O)CNCCOc2ccc(O)c(C(N)=O)c2)cc1` (stereo not given): the Potency entry was “inactive”.
As for `CC(O)C(O)[C@H]1CNc2nc(N)[nH]c(=O)c2N1` (stereo not given in full), the Potency result was “inactive”.
Under `CN1CCCC1CCOC(C)(c1ccccc1)c1ccc(Cl)cc1` (stereo not given) stands “inactive”; under `CC(=O)NNC(=O)N1Cc2ccccc2Oc2ccc(Cl)cc21`, “inactive”.
On to `CC(=O)SC1CC2=CC(=O)CC[C@]2(C)C2CC[C@@]3(C)C(CC[C@@]34CCC(=O)O4)C12` (stereo not given in full), for which the Potency entry is “inactive”.
Consider `Cc1nc2c(OCc3ccccc3)cccn2c1CC#N`, for which the Potency result was “inactive”.
Under `COc1cc2c(CCNC(C)=O)c[nH]c2cc1O` stands “inactive”; under `CCCCCCCCCC[Si](C)(C)CCC(=O)NC(Cc1ccc(C)cc1)c1ccccc1` (stereo not given), “inactive”; under `COc1ccccc1N1CCN(CCCCNC(=O)c2ccc3ccccc3c2)CC1`, “inactive”.
In the case of `O=C(N[C@@H](Cc1ccccc1)C(=O)CCl)OCc1ccccc1`, the Potency result was “inactive”.
`C=CCN1CCc2cc(O)c(O)cc2C(c2ccccc2)C1` (stereo not given): the Potency entry was “inactive”.
Next, `O=C(O)C1=CCNCC1`: “inactive”.
Next, `CC(C)C[C@H](NC(=O)C1OC1C(=O)O)C(=O)NCCCCN=C(N)N` (stereo not given in full): “inactive”; `C[C@]12C=CC(=O)C=C1CC[C@@H]1C2=CC[C@]2(C)[C@@H](C(=O)CN3CCN(c4cc(N5CCCC5)nc(N5CCCC5)n4)CC3)CC[C@@H]12`: “inactive”.
Next, `N#CC(=C(\N)Sc1ccccc1N)/C(C#N)=C(/N)Sc1ccccc1N`: “inactive”.
Regarding `CCSC(=N)N`, the Potency result is “inactive”.
Next, `C/C(=C\c1ccc(C(=O)O)cc1)c1ccc2c(c1)C(C)(C)CCC2(C)C`: “inactive”.
Under `O=C(O)/C(=C/c1c(C(=O)O)[nH]c2cc(Cl)cc(Cl)c12)c1ccccc1` stands “inactive”; under `c1ccc(C2CN3CCSC3=N2)cc1` (stereo not given), “inactive”.
Next, `Brc1c(Br)c(Br)c2[nH]cnc2c1Br`: “inactive”.
In the case of `O=C(O)Cc1ccc(O)c(O)c1`, the Potency entry was “inactive”.
Next, `CN(C)CCCc1cc(C(=O)Nc2ccc(-c3ccncc3)cc2)ccc1O`: “inactive”; `CCCCCCC/C=C\CCCCCCCCC(=O)O`: “inactive”.
Take `C=CC[C@H](N)C(=O)O`: the Potency result was “inactive”.
Under `OC[C@H]1O[C@H](n2cnc3c(N[C@H]4CCC[C@@H]4O)ncnc32)[C@H](O)[C@@H]1O` stands “inactive”; under `O=C(O)C1=CC(=C(c2ccc(O)c(C(=O)O)c2)c2ccc(O)c(C(=O)O)c2)C=CC1=O`, 75.7 nM (active); under `CCCCS(=N)(=O)CC[C@H](N)C(=O)O` (stereo not given in full), “inactive”.
Next, `O=S(=O)(c1cccc2c(Cl)cccc12)N1CCCNCC1`: “inactive”.
